SMILES strings stand for the structures.

Test [1] has as its target Bromodomain-containing protein 4 (Homo sapiens) (UniProt O60885). The following applies: Compound concentration 20.0 uM, Protein concentration 2.0 uM, Result type QC Liability.
The target in test [2] is T1, Transcription intermediary factor 1-alpha (Homo sapiens) (UniProt O15164).
T1 sequence (whole entry): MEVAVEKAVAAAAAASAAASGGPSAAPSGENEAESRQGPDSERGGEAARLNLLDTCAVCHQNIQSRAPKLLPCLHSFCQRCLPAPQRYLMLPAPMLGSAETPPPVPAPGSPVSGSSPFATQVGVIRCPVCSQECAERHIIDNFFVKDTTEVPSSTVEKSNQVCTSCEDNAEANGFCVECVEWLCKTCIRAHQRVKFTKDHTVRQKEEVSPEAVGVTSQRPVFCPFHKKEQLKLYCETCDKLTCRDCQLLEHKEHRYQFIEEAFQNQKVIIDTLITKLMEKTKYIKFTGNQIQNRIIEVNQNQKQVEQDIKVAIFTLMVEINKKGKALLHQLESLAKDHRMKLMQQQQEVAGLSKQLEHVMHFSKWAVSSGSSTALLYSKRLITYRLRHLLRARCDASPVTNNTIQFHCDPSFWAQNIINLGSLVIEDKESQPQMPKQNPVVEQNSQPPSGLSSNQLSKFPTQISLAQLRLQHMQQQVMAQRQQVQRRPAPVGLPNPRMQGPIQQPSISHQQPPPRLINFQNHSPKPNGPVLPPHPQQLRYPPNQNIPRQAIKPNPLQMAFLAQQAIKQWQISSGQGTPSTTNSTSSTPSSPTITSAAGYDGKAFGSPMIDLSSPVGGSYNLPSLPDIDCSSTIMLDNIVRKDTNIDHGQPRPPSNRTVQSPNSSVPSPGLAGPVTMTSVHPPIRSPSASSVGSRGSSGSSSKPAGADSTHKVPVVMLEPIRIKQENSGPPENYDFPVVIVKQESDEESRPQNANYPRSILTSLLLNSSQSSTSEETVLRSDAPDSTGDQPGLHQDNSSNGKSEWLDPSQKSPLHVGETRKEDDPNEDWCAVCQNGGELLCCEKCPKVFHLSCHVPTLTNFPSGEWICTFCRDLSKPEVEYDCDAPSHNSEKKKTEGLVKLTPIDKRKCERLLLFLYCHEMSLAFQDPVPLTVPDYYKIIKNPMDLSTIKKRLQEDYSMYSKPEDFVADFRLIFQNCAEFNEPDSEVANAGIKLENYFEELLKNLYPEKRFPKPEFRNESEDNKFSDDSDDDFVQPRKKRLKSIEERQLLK
The following applies: Compound concentration 20.0 uM, Protein concentration 2.0 uM, Result type QC Liability.

In the case of `COc1cc(C(N)=O)nc(-c2cccc(C#C[C@]3(O)CCN(C)C3=O)c2)c1`, the ΔTm is -0.77 °C in test [1] and -0.62 °C in test [2].

`CN(C)CCC[C@@]1(c2ccc(F)cc2)OCc2cc(C#N)ccc21`: the figures for the ΔTm in test [1] and in test [2] were -1.59 °C and -0.51 °C, respectively.

In the case of `CN(C)[C@H]1CCc2nc(NC(=O)c3cccc(Cn4cc(-c5ccc(C#N)cc5)cn4)c3)sc2C1`, the ΔTm was -1.88 °C in test [1] and -2.75 °C in test [2].

For `O=C(O)CCCc1cc2cc(Cl)ccc2n1S(=O)(=O)c1ccc2ncsc2c1`, the thermal shift (ΔTm) in test [1] is -3.71 °C; in test [2], -1.33 °C.

On to `Cn1cc(-c2ccc(N(C(=O)NCc3ccccc3)[C@H]3CC[C@H](Nc4ccc(C#N)cn4)CC3)cc2)ccc1=O`, for which the ΔTm was -0.82 °C in test [1] and -1.6 °C in test [2].

Regarding `Cc1nc2cccnc2n2c(-c3cc([C@@]4(O)CCCOC4)ccc3Cl)nnc12`, the values for the ΔTm in test [1] and in test [2] were -1.99 °C and 0.37 °C, respectively.

For the compound `CCOCCn1cc(C(=O)Nc2ccc(-n3nc(-c4cccnc4)cc3C(F)(F)F)cn2)ccc1=O`, the ΔTm in test [1] was -2.09 °C; in test [2] it was 0.27 °C.

In the case of `CC(=O)Nc1ncc(CN2CCC[C@H](Cc3cc(C)nc(C)c3)C2)s1`, the shift in melting temperature (ΔTm) was 0.62 °C in test [1] and -2.22 °C in test [2].

As to `N[C@@H](CC(=O)O)Cn1nnc(-c2ccc(Oc3ncc(Cl)cc3F)cc2)n1`, the ΔTm in test [1] is -12.6 °C; in test [2], -0.53 °C.

In the case of `Cc1sc(C(=O)c2cncnc2N[C@@H]2C[C@H](COS(N)(=O)=O)[C@@H](O)C2)cc1[C@@H]1NCCc2ccc(Cl)cc21`, the shift in melting temperature (ΔTm) was -4.45 °C in test [1] and -0.84 °C in test [2].

Consider `CN(C(=O)c1ccccc1)c1ccc2c(c1)[nH]/c(=N\C(=O)c1ccc(Br)s1)n2CCC(N)=O`, for which the values for the ΔTm in test [1] and in test [2] were -2.77 °C and -1.25 °C, respectively.

For the compound `CCCCNc1ncc2c(-c3ccc(CN4CCN(C)CC4)cc3)cn([C@H]3CC[C@H](O)CC3)c2n1`, the results for the thermal shift (ΔTm) in test [1] and in test [2] were -3.24 °C and -0.35 °C, respectively.

For the compound `Cc1cc(C2CCCNC2)ccc1Nc1ncc(Br)c(NCc2cccc3c2C(C)(C)C(=O)N3)n1` (stereo unspecified), the ΔTm is -4.96 °C in test [1] and -2.52 °C in test [2].

On to `O=C1CN(c2ccccc2F)C(NCCN2CCOCC2)=C1c1nc2cc(Br)ccc2c(=O)[nH]1`, for which the results for the thermal shift (ΔTm) in test [1] and in test [2] were -12.3 °C and 0.25 °C, respectively.

On to `COc1ccc(-c2cc3c(C)nc(N)nc3n([C@H]3CC[C@H](OCCO)CC3)c2=O)cn1`, for which the results for the ΔTm in test [1] and in test [2] were -0.11 °C and -2.05 °C, respectively.

Turning to `O=C(Nc1ccc(C(O)(C(F)(F)F)C(F)(F)F)cc1)c1ccc(C(F)(F)F)cc1`, the values for the ΔTm in test [1] and in test [2] were -1.03 °C and -0.53 °C, respectively.

With `N=C(N)Nc1cc(C2CCNCC2)cc(C(F)(F)F)c1`, the values for the shift in melting temperature (ΔTm) in test [1] and in test [2] were -0.1 °C and 0.35 °C, respectively.

On to `CO[C@H]1C[C@@H]2CC[C@@H](C)[C@@](O)(O2)C(=O)C(=O)N2CCCC[C@H]2C(=O)O[C@H]([C@H](C)C[C@@H]2CC[C@@H](O)[C@H](OC)C2)CC(=O)[C@H](C)/C=C(\C)[C@@H](O)[C@@H](OC)C(=O)[C@H](C)C[C@H](C)/C=C/C=C/C=C/1C`, for which the ΔTm in test [1] is -2.02 °C; in test [2], -0.81 °C.

As to `Nc1ncc2c(n1)-c1c([nH]c3ccc(C4CC4)cc13)CCCC2`, the ΔTm in test [1] was -1.04 °C; in test [2], -1.92 °C.

For the compound `Cc1ncc(C(=O)Nc2cc(C(C)(C)C)on2)cc1-n1cc(-c2cnn(C)c2C)nn1`, the thermal shift (ΔTm) in test [1] is -3.35 °C; in test [2], -3.56 °C.

As to `CC(=O)N1CCC(c2ccc(C(=O)NC3=NCCN3)cc2C(F)(F)F)CC1`, the ΔTm in test [1] is -0.26 °C; in test [2], 0.31 °C.

With `O=C(O)CCC/C=C\C[C@@H]1[C@@H](/C=C/[C@@H](O)COc2cccc(C(F)(F)F)c2)[C@H](O)C[C@@H]1O`, the values for the ΔTm in test [1] and in test [2] were -0.49 °C and -0.79 °C, respectively.

As for `Cc1cnc(-c2cnc(NCCNc3ccc(C#N)cn3)nc2-c2ccc(Cl)cc2Cl)[nH]1`, the thermal shift (ΔTm) was -2.28 °C in test [1] and -0.78 °C in test [2].

With `CC(C)Oc1ccc(Cc2ccc(NC3=NCCN3)cc2)cc1`, the ΔTm was -1.86 °C in test [1] and -0.24 °C in test [2].

As for `O=C(O)CCn1c2c(c3ccccc31)C[C@H](NS(=O)(=O)c1ccc(F)cc1)CC2`, the values for the thermal shift (ΔTm) in test [1] and in test [2] were -1.19 °C and -1.73 °C, respectively.

With `COc1ccccc1Nc1nc(-c2nn(Cc3c(F)cc(OCCCO)cc3F)c3ccccc23)ncc1OC`, the ΔTm in test [1] is -0.6 °C; in test [2], -1.94 °C.

On to `CC(C)C[C@H](NC(=O)[C@@H](O)[C@H](N)Cc1ccccc1)C(=O)O`, for which the ΔTm was -0.66 °C in test [1] and -0.82 °C in test [2].

With `CCn1c(CNC(=O)c2ncc(C)nc2N)[n+](CC)c2ccc(C(=O)N(C)CCN(C)C)cc21`, the figures for the ΔTm in test [1] and in test [2] were -1.53 °C and -0.01 °C, respectively.

As for `CC(C)(O)CNC(=O)N1C(=O)N(c2cccc(C(F)(F)F)c2)C2=C(C(=O)CC2)[C@H]1c1ccc(C#N)cc1`, the ΔTm in test [1] came to 0.34 °C; in test [2] it was 0.22 °C.

On to `Cc1ccccc1Oc1cc(-n2c(=O)cc(C(F)(F)F)[nH]c2=O)c2ccccc2c1Cl`, for which the ΔTm is -1.47 °C in test [1] and -0.87 °C in test [2].

Turning to `C[C@@H](Oc1cc(-n2cnc3ccc(OC4CCN(C)CC4)cc32)sc1C(N)=O)c1ccccc1Cl`, the ΔTm was -2.01 °C in test [1] and -2.55 °C in test [2].

Regarding `Cc1cc(NC(=O)c2cccc(NC(=O)/C=C/CN(C)C)c2)ccc1Nc1nccc(-c2cccnc2)n1`, the thermal shift (ΔTm) was -1.31 °C in test [1] and -1.44 °C in test [2].

On to `CCN(CC)C/C=C/C(=O)Nc1cc2c(Nc3ccc(F)c(Cl)c3)ncnc2cc1OCC1CC1`, for which the shift in melting temperature (ΔTm) in test [1] was -1.26 °C; in test [2], -0.54 °C.

With `COc1cc2c(NC3CCN(C(C)C)CC3)nc(C3CCCCC3)nc2cc1OCCCN1CCCC1`, the figures for the ΔTm in test [1] and in test [2] were -2.43 °C and -2.96 °C, respectively.

On to `COc1cc(Nc2cnc(C#N)c(O[C@H](C)CN(C)C)n2)ncc1-c1cnn(C)c1`, for which the shift in melting temperature (ΔTm) was -1.55 °C in test [1] and -2.76 °C in test [2].

Consider `Cn1ncc(NC(=O)c2nc(-c3c(F)cccc3F)sc2N)c1N1CC[C@@H](N)[C@H](F)CC1`, for which the ΔTm in test [1] is -1.02 °C; in test [2], -1.63 °C.

In the case of `CC(C)(O)CNC(=O)N1C(=O)N(c2cccc(C(F)(F)F)c2)C2=C(C(=O)CC2)[C@@H]1c1ccc(C#N)cc1`, the shift in melting temperature (ΔTm) in test [1] is -0.6 °C; in test [2], 0.83 °C.

Regarding `Cc1cc(CN)cc(C)c1-c1ncn(C)c1-c1cncn1C`, the thermal shift (ΔTm) is -1.42 °C in test [1] and 0.01 °C in test [2].

Values taken from ChEMBL document CHEMBL5308504, “Tm Shift (DSF) assay results for EUbOPEN Chemogenomics Library” (2023).
